Among the data in PubChem BioAssay (NCI) are growth values, retold here.

About 83,000 compounds went through this panel and 20% of them were active in at least one assay; those are over-represented in the sample as a whole.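 Treatment: one concentration, 48 hours, 96-well format. Scoring: percent growth, with anything below 10 considered active.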 Values without a mark were called inactive. Calls of active or inactive are those of the source.

In one assay the test system is SR leukemia. Description: NCI-60 one-dose screen, 48 h (100 = growth as untreated, 0 = no growth, -100 = all killed). The following applies: 10 µM unless noted.
As for `COc1ccc(-c2nc(SCC(C)C)nc(N/N=C\c3cccc([N+](=O)[O-])c3)c2C#N)cc1`, the growth was 43.5%.

Turning to `C=C1C(=O)O[C@@H]2C[C@@H](C)CCC(=O)[C@](C)(OC(C)=O)C[C@H](OC(=O)/C(C)=C\C)[C@@H]12`, the growth is 4.94% (active).

Consider `C=C1C(=O)O[C@@H]2C[C@@H](C)/C=C\C(=O)[C@](C)(OC(C)=O)C[C@H](OC(=O)/C(C)=C\C)[C@@H]12`, for which the growth is 3.84% (active).

As for `CCCCCCNC(=O)Oc1ccc(/C(=C(/C)c2ccc(OC)cc2)c2ccc(OCCN3CCCC3)cc2)cc1`, the growth was 5.51% (active).

Regarding `CN(C)c1ccc(/C=N/Nc2nc(N/N=C/c3ccc(N(C)C)cc3)nc(N3CCOCC3)n2)cc1`, the growth is -13.1% (active).

With `COc1ccc(-c2oc3cc(O)cc(O)c3c(=O)c2OC)cc1O`, the growth is 11%.

The next assay concerns RPMI-8226 leukemia. Described as above. The conditions noted are these: 10 µM unless noted.
For the molecule `O=C(COc1ccc(/C=C2\SC(=O)NC2=O)cc1)Nc1ccc(C(=O)/C=C/c2cc3ccccc3nc2Cl)cc1`, the growth is -25.8% (active).

Turning to `CC(C)Sc1nc(NC2CC2)c(C#N)c(-c2ccccc2)n1`, the growth is 91%.

As to `O=C(COc1cccc2cccnc12)Nc1ccc(C(=O)/C=C/c2ccc(Cl)cc2)cc1`, the growth was 7.02% (active).

Take `Oc1ccc(CSc2nnc(-c3ccc(Br)cc3)n2-c2ccccc2)c2cccnc12`: the growth was 13.7%.

Turning to `COc1ccccc1N1CCN(C2=NN=C(c3cccc(Cl)c3)c3ccccc3C2)CC1`, the growth is 9.68% (active).

For the molecule `O=C1/C(=C/c2ccc([N+](=O)[O-])cc2)SC(=Nc2ccccc2)N1Nc1ccccc1`, the growth is 42.7%.

Turning to `COc1ccc([C@H]2c3[nH]c4ccccc4c3C[C@@H]3C(=O)N(C4CCN(Cc5ccccc5)CC4)CC(=O)N23)c(OC)c1`, the growth was 52.9%.

On to `CC1OC(O[C@@H]2[C@H](O)C(CO)OC(O[C@H]3COC(O[C@H]4CC[C@]5(C)[C@H]6CC[C@]78OC[C@@]9(CCC(C)(C)C[C@H]97)[C@H](O)C[C@@]8(C)[C@]6(C)CC[C@H]5C4(C)C)[C@@H](OC4OC(CO)[C@@H](O)[C@@H](O)[C@@H]4O)[C@@H]3O)[C@H]2OC2OC[C@@H](O)[C@@H](O)[C@@H]2O)[C@@H](O)[C@@H](O)[C@H]1O` (some centres undefined), for which the growth was -46.3% (active).

As to `N#Cc1c(-c2cccs2)cc(-c2cnccn2)nc1SCC(=O)NNC(=S)Nc1ccc(F)cc1`, the growth was 105%.

`O=C1NC(=O)c2c1c1c3ccccc3ccc1c1[nH]c3ccccc3c21`: the growth is 1.6% (active).

Turning to `COc1ccc(-c2ccc3c4c(cccc24)C(=O)N(N2C(=O)c4cccc5cccc(c45)C2=O)C3=O)cc1`, the growth was 29.4%.

For the molecule `NS(=O)(=O)c1ccc(Nc2nc(N/N=C/c3ccc(C(F)(F)F)cc3)nc(Nc3ccccc3)n2)cc1`, the growth was -5.16% (active).

For `COc1cc(CNC(=O)/C=C/c2ccccc2)ccc1OCC(=O)NO`, the growth was 102%.

Consider `NS(=O)(=O)c1ccc(Nc2nc(N/N=C/c3ccc(F)cc3)nc(Nc3ccccc3)n2)cc1`, for which the growth is 50.6%.

For the molecule `C=C1C(=O)O[C@@H]2C[C@@H](C)[C@H](OC)CC(=O)[C@](C)(OC(C)=O)C[C@H](OC(=O)/C(C)=C\C)[C@@H]12`, the growth was 68.3%.

For the molecule `O=C(c1ccc(O)cc1)[C@@H]1[C@@H]2CCCN2[C@@]2(C(=O)N(C(=O)c3ccc(F)cc3)c3ccccc32)[C@H]1c1ccc(F)cc1`, the growth is 75.6%.

Regarding `Cc1ccc(-n2cc(/C=C/C(=O)c3ccc(S(C)(=O)=O)cc3)c(-c3ccc(S(C)(=O)=O)cc3)n2)cc1`, the growth is 92.3%.

With `Cc1ccc(Cc2cnc(NC(=O)/C(C#N)=C/c3ccc(-c4ccc(Cl)cc4)o3)s2)cc1`, the growth was 94.3%.

As for `C=C(C)C(=O)O[C@H]1C[C@@]2(C)OC(=CC2=O)/C(C)=C\[C@H]2OC(=O)C(=C)[C@H]12`, the growth was -15.3% (active).

Consider `CCN(CC)CCN1C(=O)c2c(c3c4cc(Br)ccc4[nH]c3c3ccc4ccccc4c23)C1=O`, for which the growth was -42.4% (active).

Turning to `Oc1ccc(CSc2nnc(-c3ccc(Oc4ccccc4)cc3)o2)c2cccnc12`, the growth is 23.5%.

Turning to `O=C1c2c(c3c4cccnc4[nH]c3c3ccc4ccccc4c23)C(=O)N1CCN1CCOCC1`, the growth was 42.5%.

On to `O=c1[nH]c(CCl)nc2c1cnn2-c1ccccc1`, for which the growth is 82.5%.

Regarding `C=C1C(=O)O[C@@H]2/C=C(/C)C3=CC(=O)[C@@](C)(C[C@H](OC(=O)/C(C)=C\C)[C@@H]12)O3`, the growth was -11.3% (active).

`O=C1CC2(CCOCC2)Oc2ncccc21`: the growth was 5.53% (active).

As to `O=C(Nc1ccc(F)cc1)c1cc(-c2ccc(F)cc2F)ccc1O`, the growth was -11.7% (active).

Take `COc1ccc(/C=N\NC(=O)c2ccc3nc(-c4ccc(Br)cc4)[nH]c3c2)cc1`: the growth was 42.1%.

As to `O=C(O)c1ccc(-n2cc(CNc3ccc(Cl)cc3)c(-c3ccc(F)cc3)n2)cc1`, the growth was 80.2%.

With `COc1cc(/C=N/n2cnc3oc(-c4ccccc4)cc3c2=N)cc(CN2CCCC2)c1O`, the growth is -42.2% (active).

Regarding `CCOC(=O)c1c(NCC(=O)Nc2cccc(Cl)c2)sc2c1CCCC2`, the growth was 78.6%.

Turning to `Cc1ccc(-c2csc(N/N=C/c3nc4ccccc4n3C3CC3)n2)cc1`, the growth is 84.8%.

As for `C#C[C@]1(O)CC[C@H]2[C@@H]3CC=C4c5sc(Nc6cccc(C)n6)nc5CC[C@]4(C)[C@H]3CC[C@@]21C`, the growth was -33.2% (active).

On to `COc1ccc(-c2nc(SCC(C)C)nc(N/N=C\c3cccc([N+](=O)[O-])c3)c2C#N)cc1`, for which the growth was 66.9%.

On to `C=C1C(=O)O[C@@H]2C[C@@H](C)CCC(=O)[C@](C)(OC(C)=O)C[C@H](OC(=O)/C(C)=C\C)[C@@H]12`, for which the growth is 32.3%.

Regarding `C=C1C(=O)O[C@@H]2C[C@@H](C)/C=C\C(=O)[C@](C)(OC(C)=O)C[C@H](OC(=O)/C(C)=C\C)[C@@H]12`, the growth is -12.6% (active).

Consider `CCCCCCNC(=O)Oc1ccc(/C(=C(/C)c2ccc(OC)cc2)c2ccc(OCCN3CCCC3)cc2)cc1`, for which the growth is 16.8%.

As for `CN(C)c1ccc(/C=N/Nc2nc(N/N=C/c3ccc(N(C)C)cc3)nc(N3CCOCC3)n2)cc1`, the growth was 35%.

In the case of `COc1ccc(-c2oc3cc(O)cc(O)c3c(=O)c2OC)cc1O`, the growth is 17.4%.
